Screens as filed in PubChem BioAssay.
Hits are enriched below; roughly 4.6% of the tested compounds scored in any of these assays.
KKLEB tox: reduces viability of KKLEB cystic fibrosis airway cells | activity change (cytotoxicity), % at 5 µM | 360,000 tested, 0.36% active | KKLEB CF airway cells viability, ATPlite luminescence, overnight; stronger effect = lower value; cells stimulated with P. aeruginosa culture filtrate | AID 602141;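 active = corrected activity change at or below -50% at 5 µM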
CF NFkB inh: cystic fibrosis NF-kB activation inhibition | KKLEB NF-kB-GFP reporter, PAF-induced, GFP fluorescence overnight | inhibition, % at 5 µM | 360,000 tested, 0.86% active | AID 588850;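 active = at least 50% inhibition at 5 µM, scaled per plate between neutral and stimulator controls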;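 also: PAF is a Pseudomonas aeruginosa culture filtrate used as stimulus; plate controls were PAF-stimulated DMSO wells for no effect and unstimulated DMSO wells for full effect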
Mdm2-MdmX inh: inhibitors of human Mdm2/MdmX interaction; 330,000 tested, 3% active; AID 485346; inhibition, % at 8 µM; SaOS-2 split-luciferase Mdm2/MdmX complementation, luminescence; O15151+Q00987;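 active = inhibition of at least 50% at 8 µM in the primary screen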
ABHD5-PLIN5 inh: ABHD5-PLIN5 protein interaction inhibition; inhibition, % at 4 µM; AID 602281; 360,000 tested, 0.78% active; Split G. princeps luciferase complementation, luminescence, 4 h; Q00G26+Q8WTS1;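 active = inhibition above the mean inhibition across every tested compound plus 3 SD, cut at about 22% in these data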;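 also: 0% = DMSO only wells and the 100% control is not disclosed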
HIF-2a inh: blocks HIF-2a reporter activity. 786-0 RCC cells HIF-2a reporter, luciferase luminescence, overnight. inhibition, % at 18.8 µM. 360,000 tested, 0.72% active. AID 624352;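 active = inhibition of the luminescence signal of 40% or more relative to plate controls, in a single-dose primary screen at 18.75 µM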
Peg3 prom inh: reduces Peg3 promoter-driven luciferase expression in HeLa | HeLa PEG-Prom luciferase reporter, luminescence, overnight | inhibition, % at 20 µM | AID 588405 | 360,000 tested, 1.7% active;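 active = inhibition of at least 50% at 20 µM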
Numbers without * were called inactive; . = no result shown.

SMILES | KKLEB tox | CF NFkB inh | Mdm2-MdmX inh | ABHD5-PLIN5 inh | HIF-2a inh | Peg3 prom inh
CN(C)CCNS(=O)(=O)c1ccc(N2CCN(c3ccc(F)cc3)CC2)c([N+](=O)[O-])c1 | -15 | 15 | 43 | 21 | 11 | 63*
COc1ccc(S(=O)(=O)N/N=C(/C)c2ccncc2)c(OC)c1 | -2 | 19 | -13 | 7 | 20 | 11
COc1cc(OC)cc(-c2cc3ccc(OC)cc3cn2)c1 | -55* | 0 | -147 | -9 | -267 | -180
CCN(C(=O)CSc1nc(C)nc2sc(C)c(C)c12)c1ccc(F)cc1 | -11 | 19 | 14 | -9 | 9 | 14
CNC(=O)c1[nH]cnc1C(=O)N[C@@H](CCCCNC(=O)OC(C)(C)C)C(=O)OC(C)(C)C | -11 | 1 | -6 | -2 | 8 | 6
CSC1=NC(=O)/C(=C\c2cccc3ccccc23)S1 | -2 | -9 | -3 | -1 | -28 | 56*
O=C(CNC(=O)c1ccccc1)OCN1C(=O)c2ccccc2C1=O | -3 | 5 | . | 12 | -3 | -1
CCc1nc2ccc(C(=O)NC3CCN(Cc4ccccc4)CC3)cn2c1N(CC)Cc1cccc(Br)c1 | -41 | 24 | . | 12 | 10 | 94*
CCC(CNC(=O)c1c(C)nn(-c2ccccc2)c1Cl)c1ccccc1 (stereo not drawn) | -14 | 10 | -16 | -3 | -14 | 18
O=C(CN1C(=O)/C(=C/c2ccccc2F)Sc2ccccc21)NCCCN1CCOCC1 | -6 | 12 | 8 | 7 | 1 | -8
O=C(NCc1ccc2c(c1)OCO2)c1ccc(NC(=O)C2CCCO2)cc1 (stereo not drawn) | -3 | -5 | 16 | 2 | 5 | -15
CC(C)(C)c1ccc(CC(=O)N2CCC2(C)C(=O)NCc2cccc3ccccc23)cc1 (stereo not drawn) | -16 | -2 | . | 13 | 28 | 52*
Cc1ccc(OCCn2cnc3cc([N+](=O)[O-])ccc3c2=O)cc1 | 3 | 3 | 14 | 2 | -5 | 8
O=C(Cc1ccc(F)cc1)Nc1nc(-c2ccc(F)cc2)cs1 | 0 | -29 | 13 | -2 | -53 | -30
Clc1ccc(/C=C/c2nc3ccccc3[nH]2)cc1 | -74* | -14 | -77 | -1 | -46 | -50
C(C#CCCCCCCCCC[n+]1ccccc1)#CCCCCCCCCC[n+]1ccccc1 | -38 | 53* | . | 33* | 37 | 105*
CCCCCCN1C[C@H](O)[C@@H](n2cc(-c3ccc(F)cc3)nn2)C[C@@H]1c1ccc(Cl)cc1 | -2 | 12 | . | -7 | 11 | 32
Cc1ccc(NC(=O)C2(C)CCN2C(=O)Cc2cc(F)ccc2F)cc1 (stereo not drawn) | -18 | 24 | . | 2 | 2 | 15
Cc1cc(-c2nn(-c3ccccc3F)cc2CN2CCC(O)CC2)c(C)s1 | -2 | 22 | 7 | 4 | 6 | -9
COc1ccc([N+](=O)[O-])c(O)c1C(C)=O | 0 | -20 | . | -5 | 9 | 10
CC(C)C[C@H]1CN([C@@H](Cc2ccccc2)CN2CCC[C@H]2CN2C(=O)C(=O)NC[C@@H]2Cc2ccc(O)cc2)C(=O)C(=O)N1CCc1ccccc1 | . | . | . | 3 | 6 | .
COc1ccc2cc(-c3[nH]ncc3CN3C[C@@H]4CCC[C@H]3C4)ccc2c1 | -4 | 6 | 28 | 23* | -117 | -103
COCCNC(=O)c1cccc(Nc2nc(-c3ccccc3)c3cc(Cl)ccc3n2)c1 | -5 | 5 | 47 | 7 | 2 | 53*
COc1ccc(CNC(=O)CC2C[C@H](C(=O)N3CCCCC3)[C@@]3(C)c4[nH]c5ccccc5c4CCN3C2=O)cc1OC (stereo partly drawn) | -5 | 20 | 16 | 2 | 6 | 0
Cc1nc2ccc(NC(=O)c3ccc(S(=O)(=O)N(C)c4ccccc4)cc3)cc2s1 | 19 | 2 | 49 | 5 | 23 | 67*
SMILES | KKLEB tox | CF NFkB inh | Mdm2-MdmX inh | ABHD5-PLIN5 inh | HIF-2a inh | Peg3 prom inh
O=C1C=CC2(O[C@H](c3ccccc3)[C@@H](c3ccccc3)O2)[C@H](Sc2ccccc2O)C1 | -86* | 89* | . | 94* | 89* | 108*
O=C(NCCS(=O)(=O)N1CCN(c2ccccc2F)CC1)c1cccc(Br)c1 | -7 | 6 | 9 | -8 | 9 | 9
O=C(Nc1ccccc1Br)c1ccc(N2CCCC2=O)cc1 | -24 | -16 | -49 | 6 | -235 | -323
O=C(c1ccccc1)N1CCN(C(=O)c2nn3c(C(F)(F)F)cc(-c4ccco4)nc3c2Br)CC1 | -6 | 20 | -1 | 22* | 9 | 10
CCN(CC(=O)Nc1cc(Cl)ccc1C)C(=O)C1COc2ccccc2O1 (stereo not drawn) | -2 | 14 | 6 | 1 | -3 | 11
Cc1ccc(CNC(=O)CCNC(=O)c2ccc([N+](=O)[O-])cc2)cc1 | 15 | 0 | 4 | 4 | 8 | 3
Cc1cc(-c2ccccc2)n2ncc(-c3ccccc3)c2n1 | -30 | -4 | 6 | -2 | -46 | -61
Cc1cc(C)cc(N(C(=O)c2nsc(Cl)c2Cl)C(C(=O)NC2CCCC2)c2ccc(O)cc2)c1 (stereo not drawn) | -5 | 13 | 19 | -2 | 8 | 60*
CCCCNC(=O)C(NC(=O)c1cccc(C(F)(F)F)c1)C(=O)c1ccccc1 (stereo not drawn) | -3 | -7 | . | -2 | 9 | 4
Cc1cccnc1C(c1ccc(F)cc1)N(C)C(=O)C1CCN(CCOc2ccc(Cl)cc2Cl)CC1 (stereo not drawn) | -31 | 33 | . | 0 | -2 | 98*
COC1C=CC=C(C)C(=O)NC2=CC(=O)C(N)=C(CC(C)CC(OC)C(O)C(C)C=C(C)C1OC(N)=O)C2=O (stereo not drawn) | 17 | 64* | . | -12 | -45 | 64*
COc1ccc(CC(N)c2csc(NC(=O)Nc3ccccc3Oc3ccccc3)n2)cc1 (stereo not drawn) | -16 | 20 | . | 3 | 4 | 98*
Cc1cccc(OCCN2CSC(=S)N(C)C2)c1 | -2 | -5 | 36 | -2 | 13 | 57*
COc1ccccc1Cn1c(=S)[nH]c2cc(C(=O)NCC3CCCO3)ccc2c1=O (stereo not drawn) | 3 | 5 | 15 | -6 | 15 | 9
CCOC(=O)c1cc(-c2csc(-c3cccc(Cl)c3)n2)on1 | 5 | 9 | 21 | 2 | 10 | -4
Cc1cc(N2CCN(c3ccc(C(F)(F)F)cc3[N+](=O)[O-])CC2)c2ccccc2n1 | 1 | 4 | 34 | 7 | 17 | 10
CC12C=CC(=O)C=C1CCC1C3CCC(O)(C(=O)CO)C3(C)CC(O)C12F (stereo not drawn) | 36 | 70* | . | -3 | 12 | -7
COc1cc(OC)nc(Nc2nc(C(N)Cc3ccc(F)cc3)cs2)n1 (stereo not drawn) | -20 | 25 | . | -2 | 15 | 96*
CN(C)c1ccc(C=c2c3ccccc3n3c2cc(-c2ccc(Cl)cc2)[n+]3C)cc1 | -2 | -112 | . | 18 | -56 | 61*
CC1COCC(C)N1C1=C(Cl)C(=O)c2ccccc2C1=O (stereo not drawn) | -4 | 44 | . | -49 | -2 | 100*
COc1ccc(CN(C)C[C@@H]2OCCCC[C@H](C)Oc3ccc(NC(=O)Nc4ccc(F)cc4)cc3C(=O)N([C@H](C)CO)C[C@H]2C)cc1 | -10 | -2 | . | 2 | -19 | 74*
